Where “and” joins values, the source holds several entries; their conditions need not be identical. Equal values may be shown once. Results filed as inconclusive are left out. Calls of active or inactive are those of the source. The calls were made as follows, unless noted: active = hit-call score of the fitted dose curve at least 0.9, where 1 is the maximum; inactive = score below 0.9.
Experiments:
[1] = target: Nuclear respiratory factor 1 (Homo sapiens) (UniProt Q16656); test: ATG_NRF1_CIS: Attagene CIS-FACTORIAL HepG2 Assay for human Nuclear Respiratory Factor 1 (NRF1) Orphan Gene (AID 2282987); conditions: HepG2 NRF1 cis-element reporter, Attagene multiplex; actives raise or lower the signal
Chain of Nuclear respiratory factor 1 (Homo sapiens) (Q16656 whole entry, looked up): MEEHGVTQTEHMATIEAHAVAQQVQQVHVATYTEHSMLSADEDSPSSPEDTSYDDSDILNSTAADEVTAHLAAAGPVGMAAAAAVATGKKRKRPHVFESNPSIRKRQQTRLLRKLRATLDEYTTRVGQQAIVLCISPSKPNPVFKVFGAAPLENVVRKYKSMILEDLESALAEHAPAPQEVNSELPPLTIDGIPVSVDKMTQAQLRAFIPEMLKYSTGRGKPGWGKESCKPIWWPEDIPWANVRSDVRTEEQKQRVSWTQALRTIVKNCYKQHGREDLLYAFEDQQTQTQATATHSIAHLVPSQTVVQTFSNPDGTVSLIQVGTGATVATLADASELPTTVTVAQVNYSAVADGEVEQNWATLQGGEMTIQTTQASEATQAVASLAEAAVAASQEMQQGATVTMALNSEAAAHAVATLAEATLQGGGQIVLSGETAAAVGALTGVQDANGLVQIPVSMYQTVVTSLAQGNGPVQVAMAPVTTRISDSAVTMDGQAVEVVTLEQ
How it was run: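 Reporter mRNA induction or loss in HepG2 cells after 24 h dosing; cis-regulated reporter constructs report endogenous transcription-factor activity. Quantified by RT-PCR/capillary electrophoresis fluorescence, DMSO-referenced.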

[2] = ATG_NFI_CIS: Attagene CIS-FACTORIAL HepG2 Assay for human Nuclear Factor I (NFI) (AID 2282989); conditions: HepG2 cis-regulatory reporter, NFI response element transcription; actives raise or lower the signal
How it was run: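 HepG2 cells transiently transfected with cis-element-driven multiplexed reporter transcription units, dosed for 24 h. Reporter mRNA quantified by RT-PCR, fluorescent labelling, HpaI digestion and capillary electrophoresis; bidirectional fit versus DMSO baseline.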

[3] = target: Myc proto-oncogene protein (Homo sapiens) (UniProt P01106); test: ATG_Myc_CIS: Attagene CIS-FACTORIAL HepG2 Assay for human Myelocytomatosis (Myc) Proto-Oncogene Transcription Factor (AID 2282990); conditions: HepG2, Attagene cis-reporter transcription factor activity; actives raise or lower the signal
Chain of Myc proto-oncogene protein (Homo sapiens) (P01106 whole entry, looked up, the tested form may be a part): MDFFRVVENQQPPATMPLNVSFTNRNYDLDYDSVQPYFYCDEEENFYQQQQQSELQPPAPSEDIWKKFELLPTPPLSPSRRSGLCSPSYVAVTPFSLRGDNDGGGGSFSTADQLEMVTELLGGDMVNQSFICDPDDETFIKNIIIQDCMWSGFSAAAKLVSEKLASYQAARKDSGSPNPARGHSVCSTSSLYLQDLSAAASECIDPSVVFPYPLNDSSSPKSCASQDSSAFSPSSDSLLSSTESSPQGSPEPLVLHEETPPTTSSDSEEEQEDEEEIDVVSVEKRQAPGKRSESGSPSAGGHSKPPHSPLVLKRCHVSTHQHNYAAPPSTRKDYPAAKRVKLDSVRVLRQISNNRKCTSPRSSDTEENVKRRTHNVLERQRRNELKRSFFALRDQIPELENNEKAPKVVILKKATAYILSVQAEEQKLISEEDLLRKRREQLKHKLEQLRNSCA
How it was run: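 Read-out: fluorescent reporter mRNA fragments resolved by capillary electrophoresis after RT-PCR. Human HepG2 liver cells carried transfected cis-element reporter units and were dosed for 24 h. Gain or loss of signal fitted relative to DMSO baseline.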

[4] = ATG_NF_kB_CIS: Attagene CIS-FACTORIAL HepG2 Assay for human Nuclear Factor Kappa B (NF-kB) (AID 2282991); conditions: HepG2 Attagene cis-factorial NF-kB reporter mRNA; actives raise or lower the signal
How it was run: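 DMSO served as negative control and baseline for bidirectional curve fitting. Transiently transfected HepG2 cells were dosed for 24 h, then reporter transcripts were measured by RT-PCR with capillary electrophoresis detection.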

[5] = ATG_NRF2_ARE_CIS: Attagene CIS-FACTORIAL HepG2 Assay for human Nuclear Factor Erythroid 2 Related Factor 2 (NFR2) response to Antioxidant Response Elements (ARE) (AID 2282992); conditions: HepG2 Attagene ARE/NRF2 reporter, transcription factor activity; actives raise or lower the signal;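 as to AC50: reporter mRNA level measured by RT-PCR and capillary electrophoresis fluorescence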
How it was run: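 HepG2 cells transiently transfected with multiplexed cis-regulated reporter transcription units measure endogenous transcription factor activity. Reporter mRNA at 24 h is quantified by RT-PCR, fluorescent labelling and capillary electrophoresis, with bidirectional fitting relative to DMSO.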

[6] = ATG_Oct_MLP_CIS: Attagene CIS-FACTORIAL HepG2 Assay for human Octamer-Binding Transcription Factor (Oct) (AID 2282993); conditions: HepG2 Attagene cis-factorial Oct reporter, mRNA; actives raise or lower the signal
How it was run: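 HepG2 cells transiently transfected with cis-promoter-driven multiplexed reporter transcription units, dosed for 24 h. Reporter mRNA quantified by RT-PCR, fluorescent labelling, HpaI digestion and capillary electrophoresis; bidirectional fits versus DMSO baseline.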

[7] = target: Cellular tumor antigen p53 (Homo sapiens) (UniProt P04637); test: ATG_p53_CIS: Attagene CIS-FACTORIAL HepG2 Assay for human p53 Transcription Factor (AID 2282994); conditions: HepG2 p53 cis-element reporter, Attagene mRNA; actives raise or lower the signal
Chain of Cellular tumor antigen p53 (Homo sapiens) (P04637 whole entry, looked up): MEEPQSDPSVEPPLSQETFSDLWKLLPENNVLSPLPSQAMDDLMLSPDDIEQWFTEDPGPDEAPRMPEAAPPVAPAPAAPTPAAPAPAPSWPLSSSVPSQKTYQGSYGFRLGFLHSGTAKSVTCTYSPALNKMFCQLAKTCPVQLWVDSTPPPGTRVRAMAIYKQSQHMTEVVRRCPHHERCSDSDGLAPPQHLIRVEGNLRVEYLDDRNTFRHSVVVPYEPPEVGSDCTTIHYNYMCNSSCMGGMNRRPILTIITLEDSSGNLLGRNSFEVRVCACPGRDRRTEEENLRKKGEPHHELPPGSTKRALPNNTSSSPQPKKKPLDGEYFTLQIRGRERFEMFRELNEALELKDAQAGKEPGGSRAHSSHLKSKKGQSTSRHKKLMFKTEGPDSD
How it was run: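 HepG2 cells transiently transfected with multiplexed cis-regulated reporter transcription units read endogenous TF activity. After 24 h compound exposure, reporter mRNA was quantified by RT-PCR, fluorescent labelling, HpaI digestion and capillary electrophoresis; bidirectional fits versus DMSO baseline.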

[8] = target: human Peroxisome Proliferator-activated Receptor alpha (PPARa), PPARA (gene 5465) (UniProt Q07869); test: ATG_PPARa_TRANS: Attagene TRANS-FACTORIAL HepG2 Assay for human Peroxisome Proliferator-activated Receptor alpha (PPARa) (AID 2283001; active = hit-call score of the fitted dose curve at least 0.9, where 1 is the maximum;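 as to AC50: potency for gain of reporter signal over DMSO so agonist or activator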)
Chain of human Peroxisome Proliferator-activated Receptor alpha (PPARa), PPARA (gene 5465) (Q07869 whole entry, looked up, the tested form may be a part): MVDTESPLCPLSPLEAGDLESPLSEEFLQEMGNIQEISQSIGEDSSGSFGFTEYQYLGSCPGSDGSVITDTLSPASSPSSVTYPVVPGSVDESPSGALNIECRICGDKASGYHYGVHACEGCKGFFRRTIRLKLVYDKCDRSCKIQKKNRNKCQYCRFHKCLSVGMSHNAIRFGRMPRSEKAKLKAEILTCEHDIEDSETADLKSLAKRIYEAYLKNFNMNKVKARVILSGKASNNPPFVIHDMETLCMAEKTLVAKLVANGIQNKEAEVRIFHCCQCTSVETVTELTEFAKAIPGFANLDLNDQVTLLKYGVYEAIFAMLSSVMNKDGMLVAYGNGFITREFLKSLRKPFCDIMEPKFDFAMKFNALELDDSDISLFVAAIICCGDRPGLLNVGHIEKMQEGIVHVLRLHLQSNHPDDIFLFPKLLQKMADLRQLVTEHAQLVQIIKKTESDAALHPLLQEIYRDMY
How it was run: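 HepG2 cells transiently transfected with multiplexed GAL4-UAS reporters driven by exogenous chimeric NR-Gal4 proteins; reporter mRNA measured after 24 h dosing. Read-out by RT-PCR, 6-FAM labelling, HpaI digestion and capillary electrophoresis; gain of signal versus DMSO.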

[9] = BSK_3C_TissueFactor: BioMAP Diversity Plus: 3C Assay for Tissue Factor Biomarker Activity (AID 2282997); conditions: BioMAP 3C HUVEC, tissue factor biomarker readout; actives raise or lower the signal
How it was run: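 Human vascular primary cells (umbilical vein endothelium) received test chemical; Tissue Factor was determined by ELISA at 24 h, and both gain and loss of signal versus DMSO were fitted.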

[10] = BSK_3C_uPAR: BioMAP Diversity Plus: 3C Assay for Urokinase-type plasminogen activator receptor (uPAR) Biomarker Activity (AID 2282998); conditions: BioMAP 3C HUVEC, uPAR biomarker ELISA; actives raise or lower the signal
How it was run: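 Human umbilical vein endothelial primary cells were exposed to test chemical for 24 h. Cell-surface uPAR was then quantified by ELISA, and responses were fitted bidirectionally against DMSO as negative control and baseline.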

[11] = BSK_3C_VCAM1: BioMAP Diversity Plus: 3C Assay for Vascular cell adhesion molecule 1 (VCAM1) Biomarker Activity (AID 2282999); conditions: BioMAP 3C HUVEC, VCAM1 ELISA, cytokine-stimulated; actives raise or lower the signal
How it was run: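 Human umbilical vein endothelial cells (3C system), biomarker read by ELISA 24 h after dosing; bidirectional fit against DMSO baseline. Cytotoxicity tracked by SRB total-protein staining in parallel cultures at biomarker time.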

[12] = BSK_4H_Eotaxin3: BioMAP Diversity Plus: 4H Assay for Eotaxin 3 Biomarker Activity (AID 2283000); conditions: primary human endothelial cells (HUVEC); actives raise or lower the signal
How it was run: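 Readout is Eotaxin-3 (CCL26) level by ELISA in primary human umbilical vein endothelial cells harvested 24 h after chemical exposure; activity fitted in both directions against DMSO control.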

[13] = target: human Peroxisome Proliferator-activated Receptor delta (PPARd), PPARD (gene 5467) (UniProt Q03181); test: ATG_PPARd_TRANS: Attagene TRANS-FACTORIAL HepG2 Assay for human Peroxisome Proliferator-activated Receptor delta (PPARd) (AID 2283002; active = hit-call score of the fitted dose curve at least 0.9, where 1 is the maximum)
Chain of human Peroxisome Proliferator-activated Receptor delta (PPARd), PPARD (gene 5467) (Q03181 whole entry, looked up, the tested form may be a part): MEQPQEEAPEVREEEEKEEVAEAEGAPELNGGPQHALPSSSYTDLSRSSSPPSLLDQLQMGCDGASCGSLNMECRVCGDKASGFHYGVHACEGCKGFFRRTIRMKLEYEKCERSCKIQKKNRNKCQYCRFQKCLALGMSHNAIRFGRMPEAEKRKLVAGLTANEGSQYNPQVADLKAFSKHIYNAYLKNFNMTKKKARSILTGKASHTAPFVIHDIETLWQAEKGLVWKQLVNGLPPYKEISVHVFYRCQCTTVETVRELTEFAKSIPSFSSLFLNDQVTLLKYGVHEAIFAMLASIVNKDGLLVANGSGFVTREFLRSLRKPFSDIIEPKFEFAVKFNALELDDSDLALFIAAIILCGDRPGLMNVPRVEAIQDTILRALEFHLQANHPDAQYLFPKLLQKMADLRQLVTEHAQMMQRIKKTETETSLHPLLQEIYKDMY
How it was run: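 Read-out: reporter mRNA induction, quantified by fluorescent RT-PCR products resolved by capillary electrophoresis. Human HepG2 liver cells carried transiently transfected Gal4-UAS reporter constructs with chimeric NR-Gal4 fusions. Cells were dosed for 24 h; DMSO served as baseline.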

[14] = BSK_3C_Proliferation: Cell Proliferation Assessment in the BioMAP Diversity Plus: 3C Assay (AID 2283006); conditions: primary human endothelial cells (HUVEC);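 as to AC50: potency may reflect either rise or fall in cell number versus DMSO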
How it was run: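 Read-out is total protein by SRB absorbance at 560 nm, taken as a proxy for relative cell number. Primary human umbilical vein endothelium cultured below confluence was dosed for 48 h, TCA-fixed and SRB-stained; curves were fitted bidirectionally versus DMSO.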

[15] = target: Nuclear receptor subfamily 1 group I member 2 (Homo sapiens) (UniProt O75469); test: ATG_PXR_TRANS: Attagene TRANS-FACTORIAL HepG2 Assay for human Pregnane X Receptor (PXR) (AID 2283008; active = hit-call score of the fitted dose curve at least 0.9, where 1 is the maximum)
Chain of Nuclear receptor subfamily 1 group I member 2 (Homo sapiens) (O75469 whole entry, looked up, the tested form may be a part): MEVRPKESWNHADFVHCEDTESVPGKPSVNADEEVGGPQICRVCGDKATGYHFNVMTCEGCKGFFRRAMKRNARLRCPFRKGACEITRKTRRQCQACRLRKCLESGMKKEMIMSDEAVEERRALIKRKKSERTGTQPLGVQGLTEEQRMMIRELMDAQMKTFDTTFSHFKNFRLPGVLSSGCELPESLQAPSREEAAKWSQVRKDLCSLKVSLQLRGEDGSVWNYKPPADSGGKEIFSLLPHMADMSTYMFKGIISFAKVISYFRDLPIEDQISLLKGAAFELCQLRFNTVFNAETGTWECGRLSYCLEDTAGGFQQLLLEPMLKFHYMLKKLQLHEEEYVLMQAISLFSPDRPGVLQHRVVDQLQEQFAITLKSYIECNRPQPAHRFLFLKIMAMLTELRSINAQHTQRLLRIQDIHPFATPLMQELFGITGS
How it was run: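 HepG2 cells transiently transfected with multiple reporter units, here a PXR-GAL4 chimera driving a GAL4-UAS reporter; 24 h compound exposure. Reporter mRNA measured by RT-PCR, FAM labelling and capillary electrophoresis; gain of signal fitted against DMSO baseline.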

[16] = target: human Retinoic Acid Receptor gamma (RARg), RARG (gene 5916) (UniProt P13631); test: ATG_RARg_TRANS: Attagene TRANS-FACTORIAL HepG2 Assay for human Retinoic Acid Receptor gamma (RARg) (AID 2283009; active = hit-call score of the fitted dose curve at least 0.9, where 1 is the maximum)
Chain of human Retinoic Acid Receptor gamma (RARg), RARG (gene 5916) (P13631 whole entry, looked up): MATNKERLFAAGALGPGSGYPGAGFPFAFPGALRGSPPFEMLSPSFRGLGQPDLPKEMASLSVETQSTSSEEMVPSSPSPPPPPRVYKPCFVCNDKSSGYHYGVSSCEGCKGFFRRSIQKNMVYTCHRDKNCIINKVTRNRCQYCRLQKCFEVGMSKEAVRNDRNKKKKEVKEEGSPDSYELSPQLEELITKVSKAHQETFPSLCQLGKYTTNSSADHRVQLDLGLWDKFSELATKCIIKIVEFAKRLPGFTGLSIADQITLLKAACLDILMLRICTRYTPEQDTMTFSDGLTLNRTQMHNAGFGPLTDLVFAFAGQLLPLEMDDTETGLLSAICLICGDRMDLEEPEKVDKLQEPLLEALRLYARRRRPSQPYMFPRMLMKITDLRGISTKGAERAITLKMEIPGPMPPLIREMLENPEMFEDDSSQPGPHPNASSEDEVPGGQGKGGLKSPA
How it was run: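 Transient transfection of HepG2 with multi-reporter constructs, then 24 h chemical treatment. Total RNA isolated, reverse-transcribed, PCR-amplified, fluorescently labelled and resolved by capillary electrophoresis; activity scored as mRNA induction versus DMSO.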

[17] = read-out: Intercellular Adhesion Molecule 1 (ICAM1), ICAM1 (gene 3383); test: BSK_3C_ICAM1: BioMAP Diversity Plus: 3C Assay for Intercellular Adhesion Molecule 1 (ICAM1) Biomarker Activity (AID 2283003); conditions: primary human endothelial cells (HUVEC); actives raise or lower the signal
How it was run: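 ICAM-1 levels measured by ELISA after HUVEC cultures in the 3C system had been dosed for 24 h. Gain or loss of signal relative to DMSO was fitted in both directions.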

[18] = target: human Retinoic Acid Receptor beta (RARb), RARB (gene 5915) (UniProt P10826); test: ATG_RARb_TRANS: Attagene TRANS-FACTORIAL HepG2 Assay for human Retinoic Acid Receptor beta (AID 2283004; active = hit-call score of the fitted dose curve at least 0.9, where 1 is the maximum)
Chain of human Retinoic Acid Receptor beta (RARb), RARB (gene 5915) (P10826 whole entry, looked up, the tested form may be a part): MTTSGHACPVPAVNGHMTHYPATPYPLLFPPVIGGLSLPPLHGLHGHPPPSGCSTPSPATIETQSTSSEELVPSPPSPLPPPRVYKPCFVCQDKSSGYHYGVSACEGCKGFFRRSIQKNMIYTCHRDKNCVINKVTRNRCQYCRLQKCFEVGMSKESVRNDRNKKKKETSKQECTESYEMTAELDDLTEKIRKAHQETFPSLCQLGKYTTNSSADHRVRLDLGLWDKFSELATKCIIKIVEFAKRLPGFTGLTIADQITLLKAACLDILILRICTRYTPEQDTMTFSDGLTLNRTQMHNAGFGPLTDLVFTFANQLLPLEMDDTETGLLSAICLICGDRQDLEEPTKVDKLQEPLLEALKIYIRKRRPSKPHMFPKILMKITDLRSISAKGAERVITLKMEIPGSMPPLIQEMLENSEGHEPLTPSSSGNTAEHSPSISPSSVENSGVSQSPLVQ
How it was run: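 Readout is reporter mRNA induction: RNA reverse-transcribed, PCR-amplified, FAM-labelled, HpaI-cut and resolved by capillary electrophoresis. Transiently transfected HepG2 cells carrying exogenous NR–Gal4 chimeras were dosed for 24 h; activity fitted upward relative to DMSO.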

[19] = target: Retinoic acid receptor alpha (Homo sapiens) (UniProt P10276); test: ATG_RARa_TRANS: Attagene TRANS-FACTORIAL HepG2 Assay for human Retinoic Acid Receptor alpha (RARa) (AID 2283005; active = hit-call score of the fitted dose curve at least 0.9, where 1 is the maximum)
Chain of Retinoic acid receptor alpha (Homo sapiens) (P10276 whole entry, looked up, the tested form may be a part): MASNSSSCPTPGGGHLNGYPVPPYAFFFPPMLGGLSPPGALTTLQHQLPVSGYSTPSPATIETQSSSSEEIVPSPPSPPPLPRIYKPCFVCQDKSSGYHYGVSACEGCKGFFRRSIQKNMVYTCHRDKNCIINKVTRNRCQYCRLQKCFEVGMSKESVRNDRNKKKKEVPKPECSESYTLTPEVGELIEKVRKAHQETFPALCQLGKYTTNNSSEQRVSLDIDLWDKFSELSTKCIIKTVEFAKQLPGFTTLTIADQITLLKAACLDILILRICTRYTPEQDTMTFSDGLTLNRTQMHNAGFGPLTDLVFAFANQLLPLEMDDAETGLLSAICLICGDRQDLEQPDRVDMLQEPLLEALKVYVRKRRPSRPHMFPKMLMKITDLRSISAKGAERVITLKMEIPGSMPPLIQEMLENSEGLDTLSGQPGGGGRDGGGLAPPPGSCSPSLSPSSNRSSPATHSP
How it was run: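 HepG2 transiently transfected with multiplex GAL4-UAS reporter units including a human RARa–GAL4 chimera; 24 h compound exposure. Reporter mRNA quantified by RT-PCR, 6-FAM labeling and capillary electrophoresis; gain of signal versus DMSO.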

[20] = target: Peroxisome proliferator-activated receptor gamma (Homo sapiens) (UniProt P37231); test: ATG_PPARg_TRANS: Attagene TRANS-FACTORIAL HepG2 Assay for human Peroxisome Proliferator-activated Receptor-gamma (PPARg) (AID 2283007; active = hit-call score of the fitted dose curve at least 0.9, where 1 is the maximum)
Chain of Peroxisome proliferator-activated receptor gamma (Homo sapiens) (P37231 whole entry, looked up, the tested form may be a part): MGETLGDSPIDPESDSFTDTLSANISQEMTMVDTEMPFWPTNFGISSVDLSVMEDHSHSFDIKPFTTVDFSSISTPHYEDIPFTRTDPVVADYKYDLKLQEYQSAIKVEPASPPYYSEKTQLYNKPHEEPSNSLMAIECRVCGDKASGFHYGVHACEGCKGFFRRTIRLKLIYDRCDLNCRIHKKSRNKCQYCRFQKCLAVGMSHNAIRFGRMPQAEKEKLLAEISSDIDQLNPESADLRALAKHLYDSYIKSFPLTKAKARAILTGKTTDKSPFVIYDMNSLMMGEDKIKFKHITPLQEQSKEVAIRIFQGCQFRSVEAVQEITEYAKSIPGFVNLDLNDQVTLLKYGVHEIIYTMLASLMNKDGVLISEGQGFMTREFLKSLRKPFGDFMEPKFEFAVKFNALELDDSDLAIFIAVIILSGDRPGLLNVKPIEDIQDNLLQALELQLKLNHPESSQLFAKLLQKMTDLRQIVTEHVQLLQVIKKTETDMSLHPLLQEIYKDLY
How it was run: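 Chimeric NR-Gal4 transactivation is measured in transiently transfected HepG2 cells by reporter mRNA induction at 24 h. Detection uses RT-PCR with fluorescent labelling and capillary electrophoresis; DMSO defines baseline.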

Measured: AC50

O=C(O)c1ccc2c(c1)C(=O)OC2=O
inactive: [1] | [2] | [3] | [4] | [5] | [6] | [7] | [8]

CCCCCC(=O)OCC
inactive: [1] | [2] | [3] | [4] | [5] | [6] | [7]

O=C1CCCCCCCCCCCN1
inactive: [1] | [2] | [3] | [4] | [5] | [6] | [7] | [9] | [10] | [11] | [12] | [13] | [14] | [16]
active: [15] 5.31 µM

CCOC(=O)C1=NN(c2ccc(Cl)cc2Cl)C(C)(C(=O)OCC)C1 (configuration not stated)
active: [15] 10.1 µM
inactive: [1] | [2] | [3] | [4] | [5] | [6] | [7] | [9] | [10] | [11] | [12] | [13] | [17] | [18] | [14] | [16]

Oc1c(Cl)cc(Cl)c(Cl)c1Cl
active: [5] 27.1 µM | [6] 100 µM | [9] 23.8 µM | [10] 20 µM | [11] 20 µM | [12] 32.5 µM | [8] 27.2 µM | [14] 20 µM | [20] 27 µM
inactive: [1] | [2] | [3] | [4] | [7] | [13] | [19] | [15] | [16]

CC/C=C\CCOC(=O)c1ccccc1O
active: [5] 100 µM | [7] 138 µM | [9] 25.4 µM | [10] 31.8 µM | [11] 30.1 µM | [12] 20 µM | [17] 31.3 µM | [14] 22.8 µM | [20] 39.5 µM
inactive: [1] | [2] | [3] | [4] | [6] | [8] | [13] | [15] | [16]

CC(C)c1cccc(C(C)C)c1N
inactive: [1] | [2] | [3] | [4] | [5] | [6] | [7] | [9] | [10] | [11] | [8] | [19] | [14] | [15] | [16]
active: [12] 33.1 µM

Oc1ccccc1Cc1ccccc1O
inactive: [1] | [2] | [3] | [4] | [9] | [10] | [11] | [12] | [13] | [15] | [16]
active: [5] 40.7 µM | [6] 134 µM | [7] 100 µM | [14] 7.87 µM and 20 µM | [20] 61.1 µM

CN1CCN(C)CC1
inactive: [1] | [2] | [3] | [4] | [5] | [6] | [7]

— PubChem BioAssay (EPA / NIEHS)
